Experimental data: the OligoGym collection

target: FBXL3; assay: pooled miR-30 sensor sort-seq; sequence = guide strand; conditions: shRNA
Also: reference of the scale not given here.

Q: How did the sensor-assay potency score (higher = more potent) turn out when TACATCACTAAGTTCACTTTGG was run?
A: The sensor-assay potency score (higher = more potent) was 0.0732.

Q: For TTTAATAATCTGTTTGATCAGC, which sensor-assay potency score (higher = more potent) is on record?
A: The sensor-assay potency score (higher = more potent) was -0.685.

Q: How did the sensor-assay potency score (higher = more potent) turn out when TATGGAAGTGTGTCTGTCCAGG was run?
A: The sensor-assay potency score (higher = more potent) was -0.66.

Q: For TTGCTTGAAATTAAGGTGCTAT, which sensor-assay potency score (higher = more potent) is on record?
A: The sensor-assay potency score (higher = more potent) was 0.353.

Q: How did the sensor-assay potency score (higher = more potent) turn out when TTAATTATAATACATTTGCTTG was run?
A: The sensor-assay potency score (higher = more potent) was -1.08.

Q: For TATCACAAGCTGCTTCAGCTGA, which sensor-assay potency score (higher = more potent) is on record?
A: Its sensor-assay potency score (higher = more potent) is -0.251.

Q: How did the sensor-assay potency score (higher = more potent) turn out when TACTTGGAGAATAATGTCCTGA was run?
A: The sensor-assay potency score (higher = more potent) was 0.112.

Q: With TAACTCTTCATCAAGTGGCCGT as the sequence, how does the sensor-assay potency score (higher = more potent) read?
A: Its sensor-assay potency score (higher = more potent) is -0.249.

Q: TACTCTTCTGAATAGTATGGAA was tested. Which sensor-assay potency score (higher = more potent) did it give?
A: The sensor-assay potency score (higher = more potent) was -0.502.

Q: Which sensor-assay potency score (higher = more potent) does the source give for TACTGGAGTATCATCTATCTTA here?
A: Its sensor-assay potency score (higher = more potent) is -0.0234.

target: FBXO25; assay: as above; conditions: shRNA

Q: TAATCCAACTCCATCCAGGAGA was tested. Which sensor-assay potency score (higher = more potent) did it give?
A: The sensor-assay potency score (higher = more potent) was -0.761.

Q: How did the sensor-assay potency score (higher = more potent) turn out when ATATCTTGAATTGCACTTGAGA was run?
A: Its sensor-assay potency score (higher = more potent) is -0.85.

Q: Which sensor-assay potency score (higher = more potent) does the source give for TCTTAATCCAACTCCATCCAGG here?
A: The sensor-assay potency score (higher = more potent) was -0.487.

Q: TTGACCACATAATTGAACCTTC was tested. Which sensor-assay potency score (higher = more potent) did it give?
A: The sensor-assay potency score (higher = more potent) was 0.213.

Q: For TTCACTTGCTTAGTCATCTGAA, which sensor-assay potency score (higher = more potent) is on record?
A: Its sensor-assay potency score (higher = more potent) is 0.836.

Q: How did the sensor-assay potency score (higher = more potent) turn out when TTTTTTTCGATGCATATTCATG was run?
A: The sensor-assay potency score (higher = more potent) was -0.983.

Q: How did the sensor-assay potency score (higher = more potent) turn out when TGTGTCTCCGTACTGCTCCTTC was run?
A: Its sensor-assay potency score (higher = more potent) is -0.185.

Q: For TTCACTAAGCATATACAACGTG, which sensor-assay potency score (higher = more potent) is on record?
A: The sensor-assay potency score (higher = more potent) was -0.104.

Q: Which sensor-assay potency score (higher = more potent) does the source give for TATTGAATATTTCTCCATCTTC here?
A: The sensor-assay potency score (higher = more potent) was -0.493.

Q: Which sensor-assay potency score (higher = more potent) does the source give for TCTGTCTTAATCCAACTCCATC here?
A: The sensor-assay potency score (higher = more potent) was -1.72.

Q: Which sensor-assay potency score (higher = more potent) does the source give for TAGGTCTTGCAGAAGATCTTTG here?
A: The sensor-assay potency score (higher = more potent) was -0.731.

Q: With TCACTAAGCATATACAACGTGG as the sequence, how does the sensor-assay potency score (higher = more potent) read?
A: The sensor-assay potency score (higher = more potent) was -0.518.

target: FBXO27; assay: as above; conditions: shRNA

Q: With TTGATGTTGGAGAACACGTGGG as the sequence, how does the sensor-assay potency score (higher = more potent) read?
A: The sensor-assay potency score (higher = more potent) was -0.501.

Q: Which sensor-assay potency score (higher = more potent) does the source give for TGTTGCACCATCCACTTTCGGA here?
A: The sensor-assay potency score (higher = more potent) was -0.815.

Q: Which sensor-assay potency score (higher = more potent) does the source give for AATTTATCTAGAACAGTCTGGT here?
A: Its sensor-assay potency score (higher = more potent) is 0.248.

Q: With TTTATCTAGAACAGTCTGGTTG as the sequence, how does the sensor-assay potency score (higher = more potent) read?
A: Its sensor-assay potency score (higher = more potent) is 0.00929.

Q: TTACAGGTCCTTGAGGATCAGG was tested. Which sensor-assay potency score (higher = more potent) did it give?
A: Its sensor-assay potency score (higher = more potent) is -1.43.

Q: How did the sensor-assay potency score (higher = more potent) turn out when TTATCTAGAACAGTCTGGTTGG was run?
A: The sensor-assay potency score (higher = more potent) was 0.434.

Q: TTTTCCTCCACCACCCAGCCGT was tested. Which sensor-assay potency score (higher = more potent) did it give?
A: The sensor-assay potency score (higher = more potent) was -0.662.

Q: For TTTAACGTAGACTTTCAGCTGC, which sensor-assay potency score (higher = more potent) is on record?
A: The sensor-assay potency score (higher = more potent) was 0.647.

Q: Which sensor-assay potency score (higher = more potent) does the source give for TGATATATTATTCTTACTGTTT here?
A: Its sensor-assay potency score (higher = more potent) is -0.893.

Q: With TTTTTTAACGTAGACTTTCAGC as the sequence, how does the sensor-assay potency score (higher = more potent) read?
A: Its sensor-assay potency score (higher = more potent) is -0.574.

Q: Which sensor-assay potency score (higher = more potent) does the source give for TTTTTTTTTAACGTAGACTTTC here?
A: Its sensor-assay potency score (higher = more potent) is -0.903.

Q: Which sensor-assay potency score (higher = more potent) does the source give for TCTGGTAGTTTCTAGAACCTGA here?
A: The sensor-assay potency score (higher = more potent) was 0.603.

target: FBXO43; assay: as above; conditions: shRNA

Q: Which sensor-assay potency score (higher = more potent) does the source give for TAATTCTGTTAAGATGTCCAGT here?
A: Its sensor-assay potency score (higher = more potent) is -0.342.

Q: With TAGGCTACAATCATCTTTGGAA as the sequence, how does the sensor-assay potency score (higher = more potent) read?
A: Its sensor-assay potency score (higher = more potent) is 0.408.

Q: For TTGCTTTTCATGAACAGCTCAT, which sensor-assay potency score (higher = more potent) is on record?
A: The sensor-assay potency score (higher = more potent) was -0.219.

Q: AACCTTAACATATTCTTCCTGT was tested. Which sensor-assay potency score (higher = more potent) did it give?
A: The sensor-assay potency score (higher = more potent) was 0.212.

Q: For TAACAGAAGAGCTTGCTAGAGG, which sensor-assay potency score (higher = more potent) is on record?
A: Its sensor-assay potency score (higher = more potent) is -0.36.

Q: With TTTGACTGCATGAAGTCACTTC as the sequence, how does the sensor-assay potency score (higher = more potent) read?
A: The sensor-assay potency score (higher = more potent) was 0.521.
